AID inhibitor: activation induced cytidine deaminase inhibition; Potency, µM (top dose mostly 115 µM), usual class: inhibitors; AID deamination FRET fluorescence, UDG-coupled, 4 h; Q9GZX7; actives 0.32% (n = 91,000); AID 1347428; note: nearly all actives have a fitted effect of over 25% in size
DRV1 agonist: activates human resolvin D1 receptor GPR32. O75388. CHO-K1 GPR32 beta-arrestin PathHunter luminescence, 90 min; zero percent set by DMSO-only wells. activation, % at 76.9 µM. actives 2.5% (n = 48,000);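 active = activation of at least 60% and not above a set upper limit, about 1 call in 100 departs from these limits; inconclusive = activation of 40% to 60%, or above that upper limit; inactive = activation under 40%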
Target sequence (O75388 whole entry, looked up): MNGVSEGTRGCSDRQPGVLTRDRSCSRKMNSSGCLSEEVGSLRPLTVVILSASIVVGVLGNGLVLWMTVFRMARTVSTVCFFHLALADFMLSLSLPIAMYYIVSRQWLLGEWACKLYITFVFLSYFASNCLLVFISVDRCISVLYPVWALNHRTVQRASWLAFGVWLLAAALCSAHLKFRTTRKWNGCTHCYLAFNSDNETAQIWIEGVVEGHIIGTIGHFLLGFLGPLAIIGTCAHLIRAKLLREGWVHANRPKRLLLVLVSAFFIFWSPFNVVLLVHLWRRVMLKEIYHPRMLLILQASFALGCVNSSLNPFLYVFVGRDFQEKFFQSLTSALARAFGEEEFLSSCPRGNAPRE
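PathHunter enzyme-fragment complementation, CHO-K1 GPR32 stable line; 2,500 cells/well, overnight attach; cpd 90 min 37 °C 5% CO2; detection reagent 1 h RT; chemiluminescence. DMSO = EC0.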
UDG counterscr: blocks uracil-DNA glycosylase in AID counter-screen; FRET deamination/UDG coupled assay, UDG read, 4 h; Potency, µM (top dose mostly 115 µM), most hits filed as inhibitors; actives 0.14% (n = 91,000); note: nearly all actives have a fitted effect of over 65% in size
Of the large screens only hits and unclear results are named; the others gave an inactive call. Many of the other results were omitted from the sample, so hits are more common in it than they were. Unless noted, calls come from the whole dose curve; as a rule, active = well fitted curve in the direction sought with a large enough effect; inconclusive = small, poorly fitted or top-dose-only effect, or another doubt; inactive = no such curve, though single readings can be large; an effect the other way counts as inactive or inconclusive.

O=C(Nc1ccc(Cl)c(Cl)c1)C1CC1	DRV1 agonist 82.6 (no result: AID inhibitor, UDG counterscr)
COC(=O)c1ccc2c(c1)N(CC(=O)Nc1cccc(C(F)(F)F)c1)C(=O)c1ccccc1S2	DRV1 agonist 107.4
Cc1ccc(CNC(=O)C2CCCN(c3nc4ccccc4n4cccc34)C2)cc1 (configuration not stated)	AID inhibitor 79.4µM
Clc1ccc(C(c2ccccc2)c2c[nH]c3ccccc23)s1 (configuration not stated)	DRV1 agonist 106.9
CC(=O)[C@]1(O)Cc2c(O)c3c(c(O)c2[C@@H](O[C@H]2C[C@H](N)[C@H](O)[C@H](C)O2)C1)C(=O)c1ccccc1C3=O	AID inhibitor 11µM
COCCCNc1nc(NCc2ccc(C)cc2)c2cnn(C)c2n1	DRV1 agonist 69.1
Cc1cccc(NS(=O)(=O)c2ccc3[nH]c4c(c3c2)CCCCCC4)c1	none
Cc1ccc(NC(=O)Cn2c(=O)oc3cc(S(=O)(=O)N4CCCCC4)ccc32)c(C)c1	DRV1 agonist 115.0
COc1ccc(Nc2cc(C(=O)NCCCN(C)Cc3ccccc3)c3ccccc3n2)c(OC)c1	DRV1 agonist 65.4, UDG counterscr inconclusive
COc1ccc(-c2cc3ccc(OS(=O)(=O)c4ccccc4)cc3oc2=O)cc1OC	none (no result: DRV1 agonist)
COc1ccc(-c2nc(C)c(CCNS(=O)(=O)c3ccc(F)cc3)s2)cc1OC	none
CCOc1ccccc1Nc1nc2ccccc2nc1NS(=O)(=O)c1ccc(Cl)cc1	DRV1 agonist 67.1
COc1ccc(C)cc1NC(=O)Cn1c(=O)oc2cc(S(=O)(=O)N3CCCCCC3)ccc21	none
COc1ccccc1NC(=O)c1cc(=O)c(OCc2ccc(Cl)cc2)co1	none (no result: DRV1 agonist)
CN(C)c1ccc(C(=O)Nc2ccccc2-c2ccccc2)cc1	none (no result: DRV1 agonist)
O=C(/C=C/c1ccc2ccc(Cl)cc2n1)NC1CCCCC1	none (no result: DRV1 agonist)
CC(=O)Nc1cccc(NC(=O)Cc2csc(COc3cccc(C)c3)n2)c1	DRV1 agonist 68.9
O=C(Nc1cc(-c2ccccc2)sc1C(=O)O)c1cccc(F)c1	AID inhibitor inconclusive, DRV1 agonist 110
COc1ccccc1Nc1nc2ccccc2nc1NS(=O)(=O)c1ccc(C)cc1	none (no result: DRV1 agonist)
COc1ccc2c(CC(=O)OCc3cc(Cl)c4c(c3)OCCO4)coc2c1	none (no result: DRV1 agonist)
CC(C)(C)NC(=O)NC(=O)CSC1=Nc2ccccc2CS1	none (no result: DRV1 agonist)
COCCN(CC(N)=O)S(=O)(=O)c1cc(F)ccc1C	none (no result: DRV1 agonist)
O=C(Nc1ccc2c(c1)Cc1ccccc1-2)c1ccc2c(c1)OCO2	none (no result: DRV1 agonist)
CCN(CC)C(=O)c1ccc2c(c1)N(Cc1ccc(C(F)(F)F)cc1)C(=O)c1ccccc1S2	AID inhibitor inconclusive, DRV1 agonist 87.2
O=C(Nc1nnc(S(=O)(=O)N2CCCC2)s1)c1ccc(F)cc1	DRV1 agonist 64
CCOC(=O)C(CC(C)C)NC(C)=O (configuration not stated)	none (no result: DRV1 agonist)
C#CC(C)(CC)NC(=O)Cn1nnc(-c2ccc(OCc3ccccc3F)cc2)n1 (configuration not stated)	DRV1 agonist 91.0
CCc1ccc(Nc2ncnc3sc4c(c23)CCCC4)cc1	AID inhibitor inconclusive
CC1C(=O)N2CCCc3cc(S(=O)(=O)N4CCc5ccccc54)cc1c32 (configuration not stated)	none (no result: DRV1 agonist)
Cc1c(Cl)cccc1NC(=O)CN1CCC2(CC1)OCCO2	none (no result: DRV1 agonist)
CN(C)S(=O)(=O)N(CC(=O)NCCSc1ccc(Cl)cc1)c1ccccc1	AID inhibitor inconclusive, DRV1 agonist 70
O=C(NCCc1ccccc1)c1cc(Nc2ccccc2)nc2ccccc12	none
CC(C)(C)C(=O)Nc1ccc(N2CCCCC2)c2ccncc12	none (no result: DRV1 agonist)
O=C(CSc1ccc2ccccc2c1)OCC(=O)c1ccc2c(c1)OCCO2	none (no result: DRV1 agonist)
CCCCc1cnc2c(c1SCC(=O)Nc1ccccc1C(=O)OCC)c(=O)n(C)c(=O)n2C	none (no result: DRV1 agonist)
CC(=O)c1cccc(NS(=O)(=O)c2ccc3[nH]c4c(c3c2)CCCCCC4)c1	DRV1 agonist 100
O=C(COC(=O)C12CC3CC(CC(Br)(C3)C1)C2)Nc1ccccc1[N+](=O)[O-]	none (no result: DRV1 agonist)
COC(=O)c1ccccc1NC(=O)Cn1nnc(-c2ccc(OC)cc2)n1	none
O=c1c2sccc2ncn1Cc1coc(-c2cccc(F)c2)n1	none (no result: DRV1 agonist)
Cc1cncn1CCc1nc2c3ccccc3nc(SCC(=O)Nc3ccc(F)cc3)n2n1	none
Cc1ccc(-n2ncc3c(N(CC(C)C)CC(C)C)ncnc32)c(C)c1	none
CC(=O)c1cccc(NS(=O)(=O)c2ccc3[nH]c4c(c3c2)CCCCC4)c1	none
COc1cccc(Nc2nc3cc(C)ccc3nc2NS(=O)(=O)c2ccc(Cl)cc2)c1	none
O=C1CC(c2ccc3c(c2)OCO3)c2c(n[nH]c2Nc2ccccc2)N1 (configuration not stated)	none (no result: DRV1 agonist)
CCOc1ccccc1OC(=O)c1ccccc1	none (no result: DRV1 agonist)
Cc1ccc(/C=C(/C#N)c2ccc(C(F)(F)F)cn2)cc1	none (no result: DRV1 agonist)
CC(=O)c1c(C)oc2c(Br)cc(NS(=O)(=O)c3ccc(Br)cc3)cc12	none
Cc1ccc2nc(SCc3nc(-c4ccc(Cl)cc4)no3)[nH]c2c1	none

Screens: PubChem, National Center for Advancing Translational Sciences (NCATS)
